Most compounds without a hit are left out; they make up all but 2.8% or so of the library.
PAFAH1B3 inh – PAFAH1B3 (human) inhibition. Q15102. recombinant PAFAH1B3, FP-rhodamine probe, fluorescence polarization. inhibition, % at 3.39 µM. 340,000 tested, 0.28% active. AID 492972;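 active means inhibition above the screen-wide average of all tested compounds plus 3 SD, cut at about 25% in these data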;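 further: 0% = enzyme with DMSO only and 100% = wells lacking PAFAH1B3 protein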
Target sequence (Q15102 whole entry, looked up): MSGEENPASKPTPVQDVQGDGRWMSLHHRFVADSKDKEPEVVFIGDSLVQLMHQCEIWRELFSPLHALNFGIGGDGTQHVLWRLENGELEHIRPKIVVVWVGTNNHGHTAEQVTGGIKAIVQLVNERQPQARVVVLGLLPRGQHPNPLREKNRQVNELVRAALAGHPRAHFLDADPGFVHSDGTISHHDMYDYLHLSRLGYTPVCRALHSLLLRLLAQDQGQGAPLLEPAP
Fam108B inh – Fam108B inhibition, counter-screen for RBBP9 inhibitors. recombinant Fam108B, FP-Rh probe fluorescence polarization. inhibition, % at 9.51 µM. 300,000 tested, 0.33% active. AID 1947;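 active means inhibition above the screen mean inhibition plus 3 SD, computed separately per campaign, cut at about 18% in these data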;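 further: inhibitors lower polarization as less probe binds the enzyme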
PAFAH1B2 FP inh – PAFAH1B2 (human) inhibition; P68402; inhibition, % at 3.39 µM; 340,000 tested, 1.2% active; recombinant PAFAH1B2, FP-rhodamine activity probe, fluorescence polarization;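 active means inhibition above the mean of all tested compounds plus 3 SD, cut at about 24% in these data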;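 further: 0% = enzyme with DMSO and 100% = wells lacking PAFAH1B2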
PAFAH2 FP inh – PAFAH2 (human) inhibition; Q99487; recombinant PAFAH2, FP-rhodamine activity probe, fluorescence polarization; inhibition, % at 3.39 µM; 340,000 tested, 0.99% active;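 active means inhibition above the mean over all tested compounds plus 3 SD, cut at about 30% in these data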;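 further: inhibitors block probe labeling of enzyme so polarization drops; 0% = enzyme with DMSO and 100% = wells lacking PAFAH2 protein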
PME-1 inh – PME-1 (human) inhibition; inhibition, % at 5.9 µM; 320,000 tested, 0.53% active; recombinant PME-1, FP-Rh probe fluorescence polarization;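 active means inhibition above the campaign mean of all compounds plus 3 SD, cut at about 26% in these data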;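 further: competitive labeling of PME-1 active site by serine hydrolase directed probe; 0% = PME-1 with DMSO and 100% = wells lacking PME-1 enzyme; inhibitors block probe labeling so polarization falls and inhibition rises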
Target sequence (Q9Y570 whole entry, looked up): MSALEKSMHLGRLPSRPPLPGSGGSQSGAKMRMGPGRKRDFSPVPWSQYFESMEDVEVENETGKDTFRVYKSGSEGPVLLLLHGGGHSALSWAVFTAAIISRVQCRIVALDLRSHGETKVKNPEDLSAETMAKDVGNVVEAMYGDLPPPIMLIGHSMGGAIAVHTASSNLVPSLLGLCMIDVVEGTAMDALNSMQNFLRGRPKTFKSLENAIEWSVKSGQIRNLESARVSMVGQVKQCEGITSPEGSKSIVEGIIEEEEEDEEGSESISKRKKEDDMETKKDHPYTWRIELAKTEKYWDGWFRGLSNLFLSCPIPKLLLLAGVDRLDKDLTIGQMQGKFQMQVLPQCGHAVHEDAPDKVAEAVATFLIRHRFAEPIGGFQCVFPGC
pPAFAH inh – inhibitors of human plasma PAF acetylhydrolase (pPAFAH) | inhibition, % at 3.39 µM | Q13093 | recombinant pPAFAH, FP-rhodamine probe fluorescence polarization | 330,000 tested, 1.5% active | AID 463082;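 active means inhibition above the mean inhibition across the screen plus 3 SD, cut at about 25% in these data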;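 further: inhibitors block binding of the rhodamine activity-based probe so polarization drops; 0% = enzyme with DMSO and 100% = wells lacking pPAFAH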
An asterisk follows results filed as active; · = not tested or not shown.

SMILES | PAFAH1B3 inh | Fam108B inh | PAFAH1B2 FP inh | PAFAH2 FP inh | PME-1 inh | pPAFAH inh
Cc1ccc(/C=C2\S/C(=N/S(=O)(=O)c3cccs3)NC2=O)cc1 | 3 | -8 | 5 | -2 | -7 | -8
O=C(CN1c2ccccc2Sc2ccccc21)NNC(=S)Nc1ccc(Cl)cc1Cl | -3 | 2 | -2 | 4 | 3 | 34*
COc1ccc(NS(=O)(=O)c2cccc(C(=O)NNC(=O)CNC(=O)c3ccccc3)c2)cc1 | 5 | -2 | -2 | -1 | 4 | 28*
CC(=O)NCC(=O)N(c1ccccc1)C1(C(=O)NC2CCCCC2)CCCCC1 | 4 | 3 | 28* | -3 | -5 | 5
CCCCCC(O)(c1ccc(OC)cc1)C(CN1CCOCC1)c1ccccc1 (centres undefined) | 6 | -3 | 9 | -5 | -6 | 4
CCC(C)(C)n1nnnc1C(c1cccnc1)N1CCC(Cc2ccccc2)CC1 (centres undefined) | 3 | 1 | -4 | -1 | 0 | 9
O=c1[nH]c(C2CCCN(S(=O)(=O)Cc3ccccc3)C2)nc2c1nnn2Cc1cccc(Cl)c1 (centres undefined) | -2 | -6 | 1 | 4 | -6 | 28*
Clc1cc(Cl)c(OCCCCn2cncn2)c(Cl)c1 | 9 | -2 | 0 | 9 | -9 | 6
O=C(CSc1nnnn1C1CCCCC1)NCc1cccs1 | 4 | 4 | 1 | 0 | -2 | -2
CC1CCN(S(=O)(=O)c2ccc(S(=O)(=O)NCC(=O)C(C)(C)C)cc2)CC1 | 0 | -2 | 26* | -2 | 2 | 2
CCOC(=O)[C@H]1[C@H]2COc3ccc(Cl)cc3[C@@H]2N2C(=O)CN(CC3CCCO3)C(=O)[C@@]12C (some centres undefined) | 6 | · | 2 | 4 | -2 | -2
O=C(O/N=C(/c1ccccc1)c1ccncc1)c1ccc(F)cc1 | · | 3 | · | · | 1 | 3
O=C(COc1ccccc1)N(Cc1nnc(-c2ccccc2Cl)o1)C1CC1 | 7 | 1 | -1 | 8 | -2 | 1
CC(C)(C)NC(=O)NC(=O)COC(=O)CCC1CCCC1 | -1 | -1 | 6 | 16 | 2 | 31*
NC(=O)c1ccccc1NC(=O)CS(=O)(=O)Cc1ccccc1 | 0 | 0 | -2 | 13 | 2 | 6
Cc1nnc(NC(=O)CCSc2ccccc2)s1 | 13 | -2 | 27* | 0 | 8 | -1
C=CCn1c(SCC#N)nc2c(c1=O)C(C)(C)Cc1ccccc1-2 | 2 | 3 | 25* | 0 | -2 | 5
COc1cccc(C(=O)OCC(=O)c2ccc(Br)s2)c1 | -5 | 3 | -7 | 46* | 2 | 14
Cc1nn(-c2ccccc2)c2sc(C(=O)O)cc12 | 3 | -3 | 3 | 4 | 0 | 4
CCOC(=O)C/C(C)=N\Nc1nc(-c2ccccc2)cs1 | 4 | 5 | 1 | 3 | -2 | 26*
O=c1[nH]c(SCCOc2cccc3ccccc23)nc2ccccc12 | 3 | -1 | 2 | -1 | -8 | 3
COc1ccc(NC(=O)Nc2ccccc2OC)cc1 | 7 | 4 | 6 | 2 | 7 | 10
CN(C(=O)COC(=O)/C=C/c1ccccc1[N+](=O)[O-])c1ccccc1 | 8 | 3 | 0 | 17 | 1 | 6
CC(C)C(NC(=O)CC12CC3CC(CC(C3)C1)C2)C(=O)O (centres undefined) | 4 | 5 | 25* | 5 | 1 | 2
COc1ccc(OCc2cccc(C(=O)Nn3cc([N+](=O)[O-])cn3)c2)cc1 | -4 | 0 | 29* | 3 | -3 | 4
SMILES | PAFAH1B3 inh | Fam108B inh | PAFAH1B2 FP inh | PAFAH2 FP inh | PME-1 inh | pPAFAH inh
CCCCC1=CC2=CC(=O)C(C)(OC(=O)CCC(=O)OC)C(=O)C2=CO1 (centres undefined) | · | -1 | · | · | -4 | 39*
COc1cc(N/N=C(\C)c2ccc(O)c(C)c2)nc(-c2ccccc2)n1 | 9 | 4 | 2 | 12 | 30* | 8
COc1ccc(Cl)cc1C(=O)O/N=C(\N)c1ccc(Cl)cc1 | 7 | -5 | -1 | 3 | -5 | -1
COc1ccc2ccccc2c1/C=N/NC(=O)c1cccc(Br)c1 | -9 | -4 | 2 | -7 | -7 | -6
O=S(=O)(NC1CCN(S(=O)(=O)c2ccc3c(c2)OCCO3)C1)c1c(F)cccc1F (centres undefined) | 7 | · | 3 | -2 | -1 | -4
Cc1nc2ccc(S(=O)(=O)NCC(=O)NCc3ccc(Cl)cc3)cc2s1 | 2 | 1 | 25* | 3 | -2 | -2
CCc1nnc(NC(=O)CC23CC4CC(CC(Br)(C4)C2)C3)s1 | 10 | -1 | 27* | 2 | 1 | 9
COc1ccc(/C=C(\C#N)C(=O)OCCNC(=O)c2ccncc2)cc1 | 4 | -2 | -4 | -1 | 2 | 2
O=c1[nH]cnc2c1c(-c1ccccc1)cn2-c1ccc(Br)cc1 | -1 | -1 | -3 | -1 | 4 | 27*
O=C(NCCCN1CCOCC1)c1ccc(Sc2cccc(Cl)c2)c([N+](=O)[O-])c1 | 2 | 3 | -1 | 2 | 16 | 32*
COCCN1C=C2C(=O)C(C)(OC(=O)c3cccs3)C(=O)C=C2C=C1CCCC(=O)OC (centres undefined) | 7 | 3 | 0 | 1 | 1 | 7
COc1ccccc1NC(=O)C(=O)Nc1ccc2c(c1)N(C(=O)C1CC1)CCC2 | 4 | · | -2 | -2 | · | ·
CN(C)C(=O)c1cc(C(=O)c2ccc(F)cc2C(F)(F)F)c[nH]1 | 6 | -4 | 5 | 2 | 5 | 30*
c1cc2c(cc1-c1csc(NNC3=NCCCCC3)n1)OCCO2 | · | 7 | · | · | 8 | 1
COc1ccc(Nc2nc(N)c(C(=O)c3ccc(OC)cc3)s2)cc1 | -19 | 13 | 6 | 6 | 23 | 26*
O=C(NCc1n[nH]c(=S)n1-c1ccc(Br)cc1)c1ccc(S(=O)(=O)N2CCCCC2)cc1 | -9 | 2 | 30* | 3 | -2 | 4
O=c1[nH]c(C2CCN(S(=O)(=O)c3ccccc3F)CC2)nc2c1nnn2Cc1ccc(OC(F)(F)F)cc1 | 0 | -8 | 26* | -6 | 4 | 1
NC(=O)c1oc2ccc(Cl)cc2c1NC(=O)CN1CCOCC1 | 3 | -2 | 7 | -3 | -1 | 1

Screening data as filed in PubChem.
